Here are results for 17 compounds from PubChem BioAssay.

Calls of active or inactive are those of the source.

Experiment [1] can be described thus: binders of probe aFSTL3 on microarray, primary screen, stem cell growth factor project, biochemical, small-molecule microarray, fluorescence 635/667 (AID 1064).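 Also: measures binding of the biotinylated anti-FSTL3 antibody to printed compounds.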 As to conditions: higher = more signal.
A short description of experiment [2]: binders from COS7 lysate, DM2A8 probe, primary screen, torsin A project, cell lysate, small-molecule microarray, fluorescence 635/667 (AID 1065). Particulars: higher = more signal, COS7 lysate expressing mutant human TOR1A.
A short description of experiment [3]: binders of probe aFGF2 on microarray, primary screen, stem cell growth factor project, biochemical, small-molecule microarray, fluorescence 635/667 (AID 1067).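 Also: measures binding of biotinylated aFGF2 protein to printed compounds on slides; z-score merges feature fluorescence and signal-to-noise across triplicate slides.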 Particulars: higher = more signal.
Experiment [4] in a line: binders of probe aFGF10 on microarray, primary screen, stem cell growth factor project, biochemical, small-molecule microarray, fluorescence 635/667 (AID 1071).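 Also: score merges 667 nm spot intensity and signal to noise from triplicate slides.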 As to conditions: higher = more signal.
The target in experiment [5] is Neurogenic locus notch homolog protein 2 (Homo sapiens) (UniProt Q04721). The experiment is described as follows: Notch2 binders on small-molecule microarrays, primary screen, biochemical, small-molecule microarray, 635 nm fluorescence, stem cell growth factors (AID 1073). Particulars: Notch2 binding, higher = more signal.
Sequence of Neurogenic locus notch homolog protein 2 (Homo sapiens) (Q04721 whole entry, looked up, canonical isoform): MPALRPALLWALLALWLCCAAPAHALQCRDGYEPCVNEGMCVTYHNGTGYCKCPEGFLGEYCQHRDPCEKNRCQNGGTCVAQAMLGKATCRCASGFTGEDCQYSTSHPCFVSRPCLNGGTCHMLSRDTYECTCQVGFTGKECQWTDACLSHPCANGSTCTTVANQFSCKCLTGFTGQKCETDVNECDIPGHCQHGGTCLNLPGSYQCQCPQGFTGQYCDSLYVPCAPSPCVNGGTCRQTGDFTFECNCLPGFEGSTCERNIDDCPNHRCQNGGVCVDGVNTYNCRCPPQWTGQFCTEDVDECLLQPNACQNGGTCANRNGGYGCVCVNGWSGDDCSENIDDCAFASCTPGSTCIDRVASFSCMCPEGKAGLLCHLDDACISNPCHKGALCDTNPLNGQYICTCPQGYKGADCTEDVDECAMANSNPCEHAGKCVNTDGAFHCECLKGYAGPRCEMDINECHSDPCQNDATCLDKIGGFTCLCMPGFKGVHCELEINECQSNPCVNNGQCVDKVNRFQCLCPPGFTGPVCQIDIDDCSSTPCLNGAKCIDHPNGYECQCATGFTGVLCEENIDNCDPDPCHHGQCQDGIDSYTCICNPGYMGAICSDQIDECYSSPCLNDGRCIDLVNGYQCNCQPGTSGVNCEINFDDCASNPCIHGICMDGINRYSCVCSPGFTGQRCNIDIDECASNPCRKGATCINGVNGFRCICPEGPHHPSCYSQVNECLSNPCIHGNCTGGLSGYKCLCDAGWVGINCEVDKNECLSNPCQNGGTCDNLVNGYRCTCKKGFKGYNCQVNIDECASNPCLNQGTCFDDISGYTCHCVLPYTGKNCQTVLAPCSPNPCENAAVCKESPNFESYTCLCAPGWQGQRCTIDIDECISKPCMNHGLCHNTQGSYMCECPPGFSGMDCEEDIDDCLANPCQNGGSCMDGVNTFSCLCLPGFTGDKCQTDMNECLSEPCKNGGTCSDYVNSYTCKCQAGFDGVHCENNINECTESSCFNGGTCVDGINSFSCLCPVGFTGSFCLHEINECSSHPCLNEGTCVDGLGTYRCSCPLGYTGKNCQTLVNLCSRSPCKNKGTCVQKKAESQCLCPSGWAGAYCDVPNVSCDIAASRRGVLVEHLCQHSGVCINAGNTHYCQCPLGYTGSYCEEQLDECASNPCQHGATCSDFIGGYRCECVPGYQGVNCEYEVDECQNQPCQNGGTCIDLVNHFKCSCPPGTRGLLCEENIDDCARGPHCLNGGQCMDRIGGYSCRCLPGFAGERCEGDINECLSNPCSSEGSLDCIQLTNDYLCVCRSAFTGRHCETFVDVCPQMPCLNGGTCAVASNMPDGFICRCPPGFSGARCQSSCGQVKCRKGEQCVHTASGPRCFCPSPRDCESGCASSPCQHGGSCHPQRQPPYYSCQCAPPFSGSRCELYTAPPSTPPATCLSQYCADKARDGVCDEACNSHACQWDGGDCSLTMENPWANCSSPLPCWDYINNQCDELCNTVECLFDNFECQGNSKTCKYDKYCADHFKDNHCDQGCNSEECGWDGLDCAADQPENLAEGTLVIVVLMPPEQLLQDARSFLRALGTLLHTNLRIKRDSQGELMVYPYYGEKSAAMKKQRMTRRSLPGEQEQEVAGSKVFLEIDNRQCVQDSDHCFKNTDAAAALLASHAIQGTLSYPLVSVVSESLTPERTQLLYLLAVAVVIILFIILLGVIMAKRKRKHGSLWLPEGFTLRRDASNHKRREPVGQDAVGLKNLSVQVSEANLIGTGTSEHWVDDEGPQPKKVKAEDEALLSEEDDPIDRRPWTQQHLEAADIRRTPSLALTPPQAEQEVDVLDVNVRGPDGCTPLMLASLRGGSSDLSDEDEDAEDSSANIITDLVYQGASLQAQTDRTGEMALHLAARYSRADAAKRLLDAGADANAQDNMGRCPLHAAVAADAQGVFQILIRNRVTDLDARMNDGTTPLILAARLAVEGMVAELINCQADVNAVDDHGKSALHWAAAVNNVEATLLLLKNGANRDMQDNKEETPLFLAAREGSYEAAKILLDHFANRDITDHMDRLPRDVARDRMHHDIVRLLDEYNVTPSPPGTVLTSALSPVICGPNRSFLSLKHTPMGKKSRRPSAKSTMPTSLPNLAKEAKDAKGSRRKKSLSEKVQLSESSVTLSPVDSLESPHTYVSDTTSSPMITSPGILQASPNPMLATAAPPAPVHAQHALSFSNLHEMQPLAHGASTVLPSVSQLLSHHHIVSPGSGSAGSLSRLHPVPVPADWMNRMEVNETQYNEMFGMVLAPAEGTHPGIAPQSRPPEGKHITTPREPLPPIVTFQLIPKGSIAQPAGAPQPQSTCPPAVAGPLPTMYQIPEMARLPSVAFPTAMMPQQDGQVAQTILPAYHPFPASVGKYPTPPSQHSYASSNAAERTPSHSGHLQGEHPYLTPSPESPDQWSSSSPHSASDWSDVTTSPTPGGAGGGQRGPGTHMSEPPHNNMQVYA
Experiment [6] addresses Pro-neuregulin-1, membrane-bound isoform (Homo sapiens) (UniProt Q02297). The experiment can be described thus: NRG1 binders on small-molecule microarrays, primary screen, psychiatric disease protein project, biochemical, small-molecule microarray, fluorescence 635/667 (AID 1075).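 Also: score combines 667 nm spot fluorescence with signal to noise.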 As to conditions: NRG1 binding, 635 nm fluorescence, higher = more signal.
Experiment [7] deals with Neuregulin-1 EGF-like domain. The experiment is described as follows: binders of neuregulin-1 EGF-like domain, primary screen, biochemical, small-molecule microarray, 635 nm fluorescence (AID 1081).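 Also: binding of the protein to compounds printed on small-molecule microarray slides.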 As to conditions: small-molecule microarray binding, higher = more signal.
Experiment [8] is described as follows: FRG1 promoter luciferase signal modulators, primary screen, FRG1 inhibition for FSHD, cell-based, C2C12 myotubes, firefly/Renilla luciferase, luminescence (AID 1084). Particulars: higher = more signal, called active from +8 up or from −8 down.
The nature of experiment [9]: binders of probe aFST on microarray, primary screen, stem cell growth factor project, biochemical, small-molecule microarray, fluorescence 635/667 (AID 1086).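 Also: score merges 667 nm fluorescence with signal-to-noise of each printed compound spot.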 As to conditions: higher = more signal.
A short description of experiment [10]: binders of probe aHhip on microarray, primary screen, stem cell growth factor project, biochemical, small-molecule microarray, fluorescence 635/667 (AID 1087).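 Also: score merges spot fluorescence at 667nm with spot signal to noise ratio.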 As to conditions: higher = more signal.

Sequence of Pro-neuregulin-1, membrane-bound isoform (Homo sapiens) (Q02297 whole entry, looked up, the tested form may be a part, canonical isoform): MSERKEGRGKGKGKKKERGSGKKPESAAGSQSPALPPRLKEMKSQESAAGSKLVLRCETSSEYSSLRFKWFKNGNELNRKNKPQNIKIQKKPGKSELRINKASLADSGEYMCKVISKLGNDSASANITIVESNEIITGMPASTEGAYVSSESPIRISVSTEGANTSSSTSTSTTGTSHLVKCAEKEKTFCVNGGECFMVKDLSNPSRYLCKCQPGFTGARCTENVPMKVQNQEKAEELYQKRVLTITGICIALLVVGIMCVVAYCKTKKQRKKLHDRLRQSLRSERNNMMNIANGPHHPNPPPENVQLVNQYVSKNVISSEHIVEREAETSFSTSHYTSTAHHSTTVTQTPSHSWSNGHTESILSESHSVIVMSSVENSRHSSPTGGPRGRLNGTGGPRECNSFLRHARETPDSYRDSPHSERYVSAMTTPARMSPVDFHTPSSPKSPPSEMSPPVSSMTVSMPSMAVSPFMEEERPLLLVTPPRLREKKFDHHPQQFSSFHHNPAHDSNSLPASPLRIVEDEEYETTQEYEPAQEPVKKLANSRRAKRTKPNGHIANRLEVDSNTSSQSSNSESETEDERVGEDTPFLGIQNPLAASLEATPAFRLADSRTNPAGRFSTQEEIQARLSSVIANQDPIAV

For the compound `Cc1ccc(F)cc1S(=O)(=O)N[C@@H]1CCN(Cc2ccc(Br)cc2)C1`, the composite z-score in experiment [1] was -0.414; in [2], 0.673; in experiment [3], -0.23; in [4] it was -0.207; in experiment [5], 0.414; in [6], -0.107. The composite z-score was 0.035 in experiment [7], 0.258 in experiment [9] and -0.0994 in [10]. Also, the z-score in experiment [8] is -2.08 (inactive).
Take `C=C(C(=O)CC[C@H](OC(=O)c1ccccc1-c1ccccc1C(=O)O)c1cccc(OCCO)c1)C(C)C`: the composite z-score in experiment [1] is -0.337; in experiment [2] it was -0.062; in [3], -0.109; in [4], 0.211; in [5], -0.275; in experiment [6] it was 0.262. The results for the composite z-score in [7], in [9] and in experiment [10] were 0.0799, -0.224 and -0.134, respectively. Further, in [8], the z-score is -0.0752 (inactive).
For the compound `[N-]=[N+]=Nc1ccccc1C[C@@]1(C(=O)NCCN2CCOCC2)N=C(c2ccc(OCCCO)cc2)O[C@@H]1c1ccccc1N=[N+]=[N-]`, the composite z-score in experiment [1] is 0.59; in experiment [2], 0.639; in experiment [3] it was -0.167; in experiment [4], 1.28; in [5], 1.04; in experiment [6], 1.69. Further, the composite z-score amounted to 1.29 in [7], 0.98 in experiment [9] and 0.122 in experiment [10]. Moreover, the z-score in experiment [8] was -2.04 (inactive).
As for `O=C1O[C@H](c2ccccc2)[C@H](c2ccccc2)N2[C@H]1[C@@H](C(=O)O)[C@]1(C(=O)Nc3ccc(C#CCCO)cc31)[C@H]2c1ccccc1OCCO`, the composite z-score in experiment [1] was -0.324; in experiment [2], 0.627; in [3], -0.0962; in experiment [4], 0.21; in [5], -0.0765; in experiment [6], 0.944. The composite z-score in [7] is 1.23; in [9], -0.0238; in experiment [10], -0.0994. Moreover, in experiment [8], the z-score is 0.37 (inactive).
Turning to `CCOC(=O)C[C@H]1[C@H](OC(=O)c2ccc(C(=O)c3ccccc3)cc2)[C@@H](NC(=O)C2CCCCC2)c2cc(OCCCO)ccc2N1C(=O)c1ccc2ccccc2n1`, the composite z-score in experiment [1] is -0.244; in [2], 0.213; in experiment [3] it was -0.0885; in experiment [4] it was 0.735; in experiment [5], 1.03; in [6] it was 0.532. Further, the figures for the composite z-score in [7], in experiment [9] and in experiment [10] were 0.722, 0.842 and 0.382, respectively. The z-score in [8] is 0.0852 (inactive).
In the case of `Cc1ccc(C(C)CC(O)C2C=CC3C(=O)N(c4ccccc4)C(=O)C3N2Nc2ccccc2)o1` (stereo not given), the composite z-score was -0.172 in [1]; -0.314 in [2]; -0.087 in [3]; 0.504 in experiment [4]; 1.65 in experiment [5]; 1.18 in experiment [6]. Further, the composite z-score came to 1.21 in experiment [7], 1.51 in experiment [9] and 0.113 in [10]. Further, the z-score in [8] is -0.0963 (inactive).
With `CC(C)[Si](C#C[Si](C(C)C)(C(C)C)C(C)C)(O[C@H](c1ccccc1)c1cn(Cc2ccccc2)nn1)C(C)C`, the composite z-score in experiment [1] is -0.353; in experiment [2], 0.213; in [3], -0.1; in experiment [4] it was 0.311; in experiment [5] it was 0.615; in experiment [6], -0.16. Besides, the composite z-score came out at 0.928 in experiment [7], 0.276 in experiment [9] and 0.0808 in [10]. In [8], the z-score is 0.133 (inactive).
Turning to `O=C(C1N=C(c2ccc(OCCCO)cc2)N(c2ccccc2)O1)N1CCCCC1` (stereo not given), the composite z-score in experiment [1] was 0.819; in experiment [2], 1.49; in experiment [3], 0.182; in experiment [4], 0.938; in experiment [5] it was 1.05; in [6], 1.99. The composite z-score in experiment [7] is 1.36; in [9] it was 1.13; in experiment [10], -0.0952. Also, the z-score in experiment [8] was 2.39 (inactive).
Take `COc1cc2c(cc1O)C=[N+](Cc1sc3ccccc3c1Cl)CC2`: the composite z-score in experiment [1] is 0.172; in [2] it was -0.0743; in experiment [3], -0.0999; in [4], 0.1; in experiment [5], 1.06; in [6], -0.102. In addition, the composite z-score was 1.48 in experiment [7], -0.161 in experiment [9] and 0.0178 in experiment [10]. For the same compound, the z-score in [8] is 0.432 (inactive).
On to `COC(=O)[C@@]1(Cc2ccc(OC)cc2)[C@H]2c3cc(C(=O)N(C)C)n(Cc4ccc(OC(F)(F)F)cc4)c3C[C@H]2CN1C(=O)c1ccccc1`, for which the composite z-score in experiment [1] was 0.363; in experiment [2] it was -0.468; in experiment [3] it was -0.121; in experiment [4], -0.0332; in [5], 1.58; in experiment [6], 1.39. Moreover, the results for the composite z-score in [7], in [9] and in experiment [10] were 1.44, 0.575 and 0.276, respectively. In addition, the z-score in experiment [8] was 2.88 (inactive).
On to `COCCOC(=O)N1C(=O)[C@@]2(c3cc(C#CC4(O)CCCCCC4)ccc31)[C@H](C(=O)Nc1nc3ccccc3s1)[C@H]1C(=O)O[C@H](c3ccccc3)[C@H](c3ccccc3)N1[C@@H]2c1ccc(O)cc1`, for which the composite z-score was -0.304 in experiment [1]; 0.442 in [2]; -0.0202 in experiment [3]; 0.539 in experiment [4]; 1.24 in [5]; 1.46 in experiment [6]. The values for the composite z-score in [7], in [9] and in experiment [10] were 1.2, 1.47 and 0.107, respectively. Further, the z-score in experiment [8] is 0.21 (inactive).
Consider `COc1ccc([Si](C)(C)[C@H]2[C@H](CC(=O)N(CCO)Cc3ccccc3)O[C@@]3(C(=O)N(C)c4c(Br)cc(C)cc43)[C@@H]2C)cc1`, for which the composite z-score in experiment [1] is 0.145; in [2], 0.671; in experiment [3], -0.0861; in experiment [4] it was 0.208; in experiment [5], -0.0381; in experiment [6] it was 0.435. Also, the figures for the composite z-score in experiment [7], in experiment [9] and in experiment [10] were 1.22, 0.152 and 0.107, respectively. Further, the z-score in [8] was -2.73 (inactive).
Regarding `COCCOC(=O)N1C(=O)[C@@]2(c3cc(C#CC4(O)CCCCCC4)ccc31)[C@H](C(=O)N1CCc3cc(OC)c(OC)cc3C1)[C@H]1C(=O)O[C@H](c3ccccc3)[C@H](c3ccccc3)N1[C@@H]2c1ccc(OCCO)cc1`, the composite z-score is -0.409 in experiment [1]; 0.502 in [2]; 0.0088 in [3]; 0.467 in experiment [4]; 1.24 in experiment [5]; 0.675 in [6]. For the same compound, the results for the composite z-score in experiment [7], in experiment [9] and in experiment [10] were 1.18, 0.198 and -0.0994, respectively. Moreover, the z-score in experiment [8] was 1 (inactive).
Turning to `CCCCC(=C=CC[C@H](O)c1ccc(OCCO)cc1)CCO`, the composite z-score is -0.253 in experiment [1]; -0.0707 in [2]; -0.114 in experiment [3]; -0.161 in [4]; -0.425 in [5]; 1.48 in experiment [6]. Also, the composite z-score in [7] is 0.66; in [9] it was -0.493; in experiment [10], 0.0156. Further, in experiment [8], the z-score was -0.572 (inactive).
Take `COC(=O)C1(CC(C)C)C=C2C(=C(c3ccccc3)C(=O)C2C)CN1` (stereo not given): the composite z-score came to 1.92 in experiment [1]; 0.442 in experiment [2]; 0.669 in [3]; 0.746 in [4]; 1.1 in experiment [5]; 1.02 in [6]. The results for the composite z-score in experiment [7], in [9] and in experiment [10] were 0.78, 1.15 and 0.935, respectively. For the same compound, in [8], the z-score was 1.19 (inactive).
As to `COc1ccc([Si](C)(C)[C@H]2[C@H](CC(=O)N3CCC[C@H]3CO)O[C@@]3(C(=O)N(Cc4ccc(N5CCOC5=O)cc4)c4ccccc43)[C@@H]2C)cc1`, the composite z-score was -0.591 in [1]; 0.582 in experiment [2]; -0.043 in experiment [3]; 0.44 in [4]; 1.15 in experiment [5]; 1.1 in [6]. Also, the composite z-score was 1.21 in experiment [7], 0.268 in experiment [9] and -0.0237 in experiment [10]. For the same compound, the z-score in experiment [8] was -4.09 (inactive).
In the case of `CCOC(=O)C[C@H]1[C@H](OC(=O)c2ccc(C(=O)c3ccccc3)cc2)[C@@H](NC(=O)CC(C)C)c2cc(OCCCO)ccc2N1C(=O)c1ccccc1`, the composite z-score in experiment [1] was -0.399; in experiment [2], 0.275; in experiment [3] it was -0.0266; in [4], 0.542; in [5], 1.2; in experiment [6], 0.807. Further, the composite z-score in [7] stood at 0.996; in experiment [9], 0.766; in [10] it was 0.0129. Moreover, the z-score in [8] is -0.16 (inactive).
